Data reported in PubChem BioAssay (EPA / NIEHS).
Inconclusive results are not listed. The source made the active and inactive calls. How the source made its calls: active means hit-call score of the fitted dose curve at least 0.9, where 1 is the maximum; inconclusive means response in the unintended direction; inactive means score below 0.9.

test: Tanguay_ZF_120hpf_CIRC_legacy: (Legacy) Oregon State University Tanguay Lab 120 Hour Post-fertilization zebrafish Assay for Circulatory Malformation (AID 2283651)
Protocol: Tanguay_ZF_120hpf_legacy is a whole embryo, multiplexed endpoint assay using zebrafish larvae exposed for 120 hours post fertilization on a 96-well plate.Tanguay_ZF_120hpf_CIRC_legacy is one of one assay component(s) measured or calculated from the Tanguay_ZF_120hpf_legacy assay. It is designed to make measurements of zebrafish development as detected with brightfield microscopy of developing zebrafish embryos.Data from the assay component Tanguay_ZF_120hpf_CIRC_legacy was analyzed into 1 assay endpoints. This assay endpoint, Tanguay_ZF_120hpf_CIRC_legacy, was analyzed in the positive analysis fitting direction relative to DMSO as the negative control and baseline of activity. Using a type of morphology reporter, gain-of-signal activity can be used to understand changes in developmentals as they relate to the whole embryo. To generalize the intended target to other relatable targets, this assay endpoint is annotated to the zebrafish development intended target family, where the subfamily is angiogenesis.
Zebrafish husbandry: Tropical 5D wild-type adult zebrafish were housed in at an approximate density of 1000 per 100 gallon tank at the Sinnhuber Aquatic Research Laboratory, Oregon State University, Corvallis, OR. Each tank was kept at standard laboratory conditions of 28C on a 14-h light/10-h dark photoperiod in fish water consisting of reverse osmosis water supplemented with a commercially available salt (Instant Ocean). Spawning funnels were placed into the tanks the night prior, and embryos were collected and staged. To increase bioavailability, the chorion was enzymatically removed using pronase (63.6mg/ml, >/= 3.5U/mg, Sigma-Aldrich: P5147) at 4 hours post fertilization (hpf) using a custom automated dechorionator.Chemical exposures: Six hpf dechorionated embryos were placed 1 embryo per well in a 96-well plate prefilled with 90 ul of EM using automated embryo placement systems (AEPS). Ten microliters of each row of dilution plate 2 was added to 2 exposure plates. The final DMSO concentration used was 0.64% (vol/vol). Thirty-two embryos were also exposed to 5uM trimethyltin chloride (positive control). Plates were sealed to prevent evaporation and foil covered to reduce light exposure and kept in a 28C incubator. Embryos were statically exposed until 120 hpf. At 24 hpf, embryos were assessed for photomotor response using a custom photomotor response analysis tool (PRAT) and for developmental toxicity endpoints (MO24: mortality at 24 hpf, DP: developmental progression, SM: spontaneous movement, and NC: notochord distortion). At 120 hpf, locomotor activity was measured using Viewpoint Zebralab and assessed for 18 endpoints. Zebrafish acquisition and analysis program (ZAAP), a custom program designed to inventory, acquire, and manage zebrafish data, was used to collect developmental endpoints as either present or absent (i.e., binary responses were recorded). If mortality occurred for an embryo (at either 24 or 120 hpf), the non-mortality endpoints were not measured.

Compound	outcome
NC(=O)N1c2ccccc2C=Cc2ccccc21	inactive
CC(C)c1nnc2ccc(-c3ocnc3-c3cc(F)ccc3F)cn12	inactive
CNC(C)=O	inactive
OC(Cn1cncn1)(Cn1cncn1)c1ccc(F)cc1F	inactive
COc1cc2c(c(OC)c1OC)-c1ccc(OC)c(=O)cc1[C@@H](NC(C)=O)CC2	inactive
CCCCN1C(=O)[C@@H]([C@H](O)C2CCCCC2)NC(=O)C12CCN(Cc1ccc(Oc3ccc(C(=O)O)cc3)cc1)CC2	inactive
CCCCCCOC(=O)CC(CC(=O)OCCCCCC)(OC(=O)CCC)C(=O)OCCCCCC	inactive
CCCCCCCCN(C)C	inactive
O=S1(=O)CCCO1	inactive
OCc1ccccc1	inactive
CC(C)CCCCCCOC(=O)C1CCCCC1C(=O)OCCCCCCC(C)C (stereo not given)	inactive
O=C(NO)C1(NS(=O)(=O)c2ccc(Oc3ccc(F)cc3)cc2)CCOCC1	inactive
Cn1cc[nH]c1=S	inactive
OC(CCl)CCl	inactive
CCCCCCCCCCCCCCO	inactive
CCc1ccc(O)c(C(C)(C)C)c1	inactive
CC(=O)c1ccccc1	inactive
CCn1nc(C)c2c1C(=O)NCC(c1ccc(O)cc1)=N2	inactive
COc1cc(C(C)C)c2c(c1)S(=O)(=O)N(COc1cc(=O)n3cccc(OCCN4CCCCC4)c3n1)C2=O	inactive
CC(C)C(=O)Nc1ccc([N+](=O)[O-])c(C(F)(F)F)c1	inactive

Compound	outcome
Cc1ccc(S(=O)(=O)NC(=O)NN2CCCCCC2)cc1	inactive
OCCOCCOCCO	inactive
C=CCc1cc(S(=O)(=O)c2ccc(O)c(CC=C)c2)ccc1O	inactive
CC1(C)C(=O)N(Cl)C(=O)N1Cl	inactive
O=C(O)c1ccc2c(c1)nc(C(=O)NC1CCN(C3CC3)CC1)n2Cc1cc(-c2ccc(Cl)s2)on1	inactive
NC(=O)NN=Cc1ccc([N+](=O)[O-])o1	inactive
Cc1nc(-c2ccccn2)ncc1C(=O)Nn1cc(C)c2cc(F)ccc21	inactive
OCC(CO)(CO)CO	inactive
CCCCCCCCCCCCCCCCOS(=O)(=O)O	inactive
CC[C@H](C)C(=O)O[C@H]1C[C@H](O)C=C2C=C[C@H](C)[C@H](CC[C@@H](O)C[C@@H](O)CC(=O)O)[C@H]21	inactive
c1ccc2c(c1)-c1cccc3c1c-2cc1ccccc13	inactive
CCCC(CCC)C(=O)O	inactive
Nc1ccn([C@@H]2O[C@H](CO)[C@@H](O)[C@@H]2O)c(=O)n1	inactive
COS(C)(=O)=O	inactive
COCc1nnc(-c2ccc[n+]([O-])c2)n1-c1c(Cl)c(Cl)cc2[nH]c(=O)c(=O)[nH]c12	inactive
Cn1c(=O)c2[nH]cnc2n(C)c1=O	inactive
O=c1[nH]cnc2c1ncn2[C@H]1CC[C@@H](CO)O1	inactive
O=C(O)c1cccc(C[C@@H]2COc3ccc(OCc4nc5cc(F)ccc5s4)cc3[C@@H]2O)c1	inactive
CCCOc1ccc(S(=O)(=O)N2CCN(CC)CC2)cc1-c1nc2c(CC)n(Cc3ccccn3)nc2c(=O)[nH]1	inactive
O=C1CN(N=Cc2ccc([N+](=O)[O-])o2)C(=O)N1	inactive
